SW480 rerep = A quantitative high throughput screen for small molecules that induce DNA re-replication in SW480 colon adenocarcinoma cells. SW480 DNA re-replication, Hoechst DNA content imaging, 48 h. 340,000 tested, 1.8% active. Potency, µM (highest dose often 46.1 µM), hits mostly activators. AID 624297, 2012; also: nearly all actives have a fitted effect of over 55% in size
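Quantitative HTS format with DMSO vehicle controls; 48 hr drug incubation at 37 C, then 40 min Hoechst staining and scanning imager measurement at 405 nm excitation.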
RORgamma inh = qHTS for inhibitors of ROR gamma transcriptional activity; Potency, µM (titrated, usually from 53.6 µM), usual class: inhibitors; Drosophila S2 Gal4-RORgamma UAS-luciferase reporter, 20 h; Nuclear receptor ROR-gamma (Mus musculus), P51450; 310,000 tested, 5.4% active; also: nearly all actives have a fitted effect of over 60% in size
Target sequence (P51450 whole entry, looked up, the tested form may be a part): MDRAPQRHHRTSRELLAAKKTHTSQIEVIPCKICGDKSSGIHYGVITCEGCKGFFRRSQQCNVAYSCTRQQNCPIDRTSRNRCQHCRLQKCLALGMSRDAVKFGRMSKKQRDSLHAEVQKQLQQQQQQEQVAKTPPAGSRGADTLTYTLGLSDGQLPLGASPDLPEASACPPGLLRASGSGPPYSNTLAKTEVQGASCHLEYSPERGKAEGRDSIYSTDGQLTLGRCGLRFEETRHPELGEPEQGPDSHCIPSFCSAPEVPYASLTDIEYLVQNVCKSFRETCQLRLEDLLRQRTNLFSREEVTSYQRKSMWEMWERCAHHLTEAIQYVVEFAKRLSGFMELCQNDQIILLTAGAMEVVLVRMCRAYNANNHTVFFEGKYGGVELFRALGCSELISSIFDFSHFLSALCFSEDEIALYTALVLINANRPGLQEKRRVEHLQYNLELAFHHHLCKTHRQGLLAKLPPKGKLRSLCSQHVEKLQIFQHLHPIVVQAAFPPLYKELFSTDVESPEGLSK
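ROR gamma transcriptional activity was tracked as Gal4-UAS luciferase output in stably transfected Drosophila Schneider cells, with compound added 1 hr before 700 uM copper sulfate induction and a 20 hr ambient-temperature incubation.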
VP16 counter = VP16 counterscreen qHTS for inhibitors of ROR gamma transcriptional activity; Potency, µM (series often up to 53.6 µM), usual class: inhibitors; Drosophila S2 Gal4-VP16 UAS-luciferase, luminescence, 20 h; 310,000 tested, 3.5% active;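 also: Gal4-VP16 expression switched on by copper sulfate through the metallothionein promoter; nearly all actives have a fitted effect of over 50% in size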
Chronic BCR inh = qHTS Assay to Find Inhibitors of Chronic Active B-Cell Receptor Signaling; ABC-DLBCL IkBa-CBG/CBR reporter, luminescence ratio, 4 h; Potency, µM (doses to about 46.1 µM), actives largely listed as inhibitors; 340,000 tested, 0.05% active; AID 493014, 2011; active = well fitted inhibition curve with a large enough effect in the signal ratio, with a control signal flat, not every such curve was filed as active; inconclusive = small, poorly fitted or top-dose-only effect, or effect the other way, or a change in a side signal; the % refers to the signal ratio
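TMD8 ABC-DLBCL cells carrying doxycycline-inducible green luciferase fused to IkappaBalpha plus unfused red luciferase were exposed to compounds (up to 46 uM) for 4 hrs at 37C. Activity came from the overlap-corrected green/red luminescence ratio.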
MCF10A rereplic = A quantitative high throughput screen for small molecules that induce DNA re-replication in MCF 10a normal breast cells; MCF 10A DNA re-replication, Hoechst nuclear intensity, 48 h; Potency, µM (titrated, usually from 46.1 µM), most hits filed as activators; 350,000 tested, 2.9% active; also: nearly all actives have a fitted effect of over 50% in size
Giardia killer = Small Molecules that selectively kill Giardia lamblia: qHTS; AID 540267, 2011; Giardia lamblia trophozoite viability; activity change, % at 7.66 µM, hits read low; 340,000 tested, 0.15% active; in the data active = activity change below about -80%; inconclusive = between about -30% and that limit;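 also: parasites exposed to compound for two days anaerobically before the ATP read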
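Giardia trophozoites, 100 cells per well, were exposed to compounds for 48 hrs at 37 deg C under anaerobic conditions; viability was then read as ATP content by bioluminescence after 15-30 min at room temperature.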
A number is an active result; – = inactive; ? = inconclusive; · = not tested or not shown; ! = a repeat was not active; [ ] = dose if it differs, or a comment. A selection: hits, their analogues and other compounds. The true share with any hit is near 8.3%. Unless noted, calls follow the shape of the dose curve; as a rule, active = well fitted curve in the direction sought with a large enough effect; inconclusive = small, poorly fitted or top-dose-only effect, or another doubt; inactive = no such curve, though single readings can be large; an effect the other way counts as inactive or inconclusive.

SMILES	SW480 rerep	RORgamma inh	VP16 counter	Chronic BCR inh	MCF10A rereplic	Giardia killer
CS(=O)(=O)c1ccc(C(=O)OC2CCOC2=O)cc1[N+](=O)[O-] (configuration not stated)	?	4.5µM	?	?	?	–
O=C(CCCn1c(=S)[nH]c2cc3c(cc2c1=O)OCO3)NCc1cccc(Cl)c1	–	13µM	?	–	–	–
CC12CCC(C3NC(=S)NN=C31)C2(C)C (configuration not stated)	–	·	·	·	–	–
CCN(CC)c1nc(N(CC)CC)[nH]c(=O)n1	–	·	·	·	–[0.0737 µM]	–
COc1ccc(-c2[nH]ncc2/C=C(/C#N)C(=O)NC2CCCCCC2)cc1	13µM	–	?	–	10µM	–
CCCCn1c(=O)n(CC(=O)Nc2c(CC)cccc2CC)c(=O)c2c1nc(CO)n2CCC	–	7.08µM	–	–	–	–
Cn1c(CCN2CCCC2)nc2cc(NS(=O)(=O)c3ccc(Cl)cc3)ccc21	21µM	–	–	?	?	–
Cc1cccc(N2CCN(C(=O)c3ccc(N4CCCC4=O)cc3)CC2C)c1 (configuration not stated)	–	–	–	–	–	–
Cc1ccc(C(=O)c2oc3ccccc3c2N)cc1	?	–	–	–	10µM	–
Cc1cccn2c(=O)c3cc(C(=O)NCc4ccc(F)cc4)c(=N)n(CCCN4CCOCC4)c3nc12	8.2µM	·	·	·	?	–
O=C(Nc1ccc(F)cc1)c1nc[nH]c1C(=O)Nc1ccc([N+](=O)[O-])cc1	–	5.01µM	7.08µM	–	–	–
COc1ccc(CNC(=O)C(=O)NCC(c2ccco2)S(=O)(=O)c2cccs2)cc1 (configuration not stated)	·	·	·	–	·	·
S=C(NCCc1ccccc1)N/N=C/c1ccc(Cl)cc1	?	?	?	–	?	–
COC(=O)[C@H](CC(C)C)NC(=O)NCc1ccc(Cl)cc1	–	–	–	–	–	–
CC1CCc2nc(NC(=O)CCSc3ccccc3)sc2C1 (configuration not stated)	–	–	–	–	–	–
O=C(/C=C/c1ccc(Br)cc1)c1ccc(NC(=O)c2ccco2)cc1	?	–	–	–	–	–
CCc1ccc(OCC(=O)NC2CCCCC2)c(Br)c1	?	2.82µM	3.98µM	–	–	?
CCOc1cc(/C=C/c2nc3cc(C)c(C)cc3s2)ccc1OCC(=O)N1CCOCC1	?	?	–	–	13µM	–
CCC1(c2ccc(O)cc2)NC(=O)N(C)C1=O (configuration not stated)	·	–	–	·	·	·
COc1ccc(C2CC(c3ccc(Cl)cc3)=NN2C(=O)c2cccc([N+](=O)[O-])c2)cc1 (configuration not stated)	–	–	–	–	–	–
FC(F)(F)c1cccc(N2CCN(C(=S)NC3CCCCC3)CC2)c1	·	16µM	?	?	–	–
CC[C@]12C(=O)N(C)C[C@H]([C@@H]3C(=O)N(Cc4ccccc4)C(=O)[C@@H]31)N2C(=O)c1ccccc1	–	·	·	·	–	–
CC1(C)CC(=O)C/C(=N\NC(=O)C2CC2c2ccccc2)C1 (configuration not stated)	–	–	–	–	–	–
S=C(Nc1ccccc1)N1CCN(C/C=C/c2ccccc2)CC1	–	11.2µM	?	?	–	–
CCN(CC)C(=O)CSc1nnc2nnc3cc(C)ccc3n12	–	–	–	–	–	–
SMILES	SW480 rerep	RORgamma inh	VP16 counter	Chronic BCR inh	MCF10A rereplic	Giardia killer
Cc1ccc(NC(=S)NNC(=O)c2ccccc2O)c(C)c1	?	–	–	?	?	–
Cc1ccc(NC(=O)CCNC(=O)c2ccc(Br)cc2)cc1S(=O)(=O)N1CCCCCC1	–	·	·	?	?	–
Cc1cccc(OCCCn2c(CCNC(=O)C3CCCCC3)nc3ccccc32)c1	·	·	·	·	·	–
Cc1cccc(C(=O)NNC(=O)C23CC4CC(CC(C4)C2)C3)c1O	?	6.3µM	?	–	–	–
COc1ccc(C)cc1NC(=O)CCCN1C(=S)NC(C)(C)CC1C (configuration not stated)	–	1µM	4.5µM	–	–	–
NC(=O)NC(Cc1ccccc1)C(=O)NNC(=O)COc1ccccc1Cl (configuration not stated)	–	·	·	–	–	–
CCCc1cc(C(=O)Nc2cccc3ccccc23)n(C)n1	–	–	–	?	?	–
O=C(Nc1nc2ccccc2s1)c1cccc(S(=O)(=O)N2CCc3ccccc32)c1	–	?	–	–	–	–
COc1ccc(N2CCC(CNC(=S)Nc3cc(C)ccc3C)C2)cc1 (configuration not stated)	–	1.8µM	10µM	–	–	–
CCOC(=O)C1=C(C)OC(N)=C(C#N)C1c1ccsc1 (configuration not stated)	–	–[10 µM]	–	–	–	–
S=C(NCCc1ccccc1)N1CCN(C23CC4CC(CC(C4)C2)C3)CC1	?	–	–	–	5.8µM	–
O=C1c2cccc3cccc(c23)N1Cc1cccc(F)c1	?	–	–	–	26µM	–
O=C(NC(c1cccnc1)C(F)(F)F)c1cc(COc2ccc3c(c2)CCCC3)on1 (configuration not stated)	?	?	7.1µM	–	?	–
COc1ccc(C(=O)O)c(O)c1OC	·	–	–	·	·	·
CC1CCC/C(=N\NC(=S)NCc2ccccc2)C1 (configuration not stated)	–	11µM	?	–	?	–
Cc1ccc(-c2[nH][nH]c(=O)c(=O)c2N=Nc2ccccc2)cc1	–	–	–	–	–	-92.5
CC(OC(=O)c1ccco1)C(=O)Nc1nc(-c2ccccc2)cs1 (configuration not stated)	–	·	·	?	–	–
c1ccc(-n2ncc3c(NCc4ccco4)ncnc32)cc1	21µM	–	–	?	13µM	–
O=C(Nc1cccc(-c2cccc(Cl)c2)c1)C1CCN(Cc2ccccn2)CC1	?	20µM	?	?	–	–
CC(=O)Nc1ccc(NC(=O)CSCc2ccccc2Cl)cc1	?	·	·	·	–	–
C#CCOc1ccc(/C=C2/C(=O)N(c3cccc(C(=O)O)c3)N=C2C)cc1OC	–	–	–	–	–	–
OC1C=C2CCN3Cc4cc5c(cc4C(C1O)C23)OCO5 (configuration not stated)	·	?	11µM	·	·	·
CC(C)NC(=O)NC(=O)COC(=O)CCCSc1nc2ccccc2s1	–	11.2µM	6.31µM	?	–	–
COc1ccc(-c2cccc(NC(=O)c3ccco3)c2)nn1	–	·	·	–	–	–
Clc1ccc2nc(N3CCNCC3)nc(-c3ccccc3)c2c1	11.2µM	?	?	–	?	–
Cc1c(N(C)S(=O)(=O)c2cc(C(=O)N3CCCC3)ccc2Cl)c(=O)n(-c2ccccc2)n1C	–	–	–	–	?	–

Assay outcomes from PubChem BioAssay.
